# Results published in article PMC7862700, “An all-to-all approach to the identification of sequence-specific readers for epigenetic DNA modifications on cytosine”.
# What was measured:
# Assay in all cases: DAPPL (digital affinity profiling via proximity ligation, sequencing); 10 mM Tris-HCl pH 7.5, 50 mM NaCl, 1 mM DTT, 4% glycerol, room temperature, 30 min; GST-TFs on glutathione beads, 16-mer random dsDNA library, 0.1% formaldehyde crosslink after washing; high values mean tight binding
# [1] = target: T1, FLI1 (Homo sapiens, UniProt Q01543 1-452); conditions: protein: recombinant; tags: N-terminal GST; dsDNA, one strand shown
# T1 sequence: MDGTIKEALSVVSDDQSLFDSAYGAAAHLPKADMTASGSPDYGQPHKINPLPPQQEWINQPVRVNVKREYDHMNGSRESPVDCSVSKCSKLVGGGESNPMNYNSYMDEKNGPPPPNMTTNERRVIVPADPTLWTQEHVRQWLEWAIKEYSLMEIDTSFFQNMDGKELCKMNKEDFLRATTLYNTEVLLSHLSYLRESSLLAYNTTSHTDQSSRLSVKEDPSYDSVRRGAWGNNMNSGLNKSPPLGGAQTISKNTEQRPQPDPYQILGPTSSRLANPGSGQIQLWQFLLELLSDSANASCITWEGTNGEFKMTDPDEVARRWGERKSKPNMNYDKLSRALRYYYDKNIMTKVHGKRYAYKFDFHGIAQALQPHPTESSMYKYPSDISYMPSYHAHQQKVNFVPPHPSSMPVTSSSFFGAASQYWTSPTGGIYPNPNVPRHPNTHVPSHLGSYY
# Outline: (§1)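 Sequencing on an Illumina NextSeq500 followed washing, crosslinking with 0.1% formaldehyde, proximity ligation (BsaI/T4 ligase, 1 h, 37 °C) and PCR amplification of pools that had been incubated for 30 min at room temperature with 200 nmole of a random double-stranded 16-mer DNA library in Tris/NaCl/DTT/glycerol buffer. Each pool held DNA-barcoded human transcription factors, expressed in yeast as GST fusions and captured on glutathione beads, plus a tag-only sample. Binding signal is a hexamer's read frequency for a factor divided by its frequency in the tag-only sample.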
# [2] = target: T2, ELK1 (Homo sapiens, UniProt P19419 1-428); conditions: protein: recombinant; tags: N-terminal GST; dsDNA, one strand shown
# T2 sequence: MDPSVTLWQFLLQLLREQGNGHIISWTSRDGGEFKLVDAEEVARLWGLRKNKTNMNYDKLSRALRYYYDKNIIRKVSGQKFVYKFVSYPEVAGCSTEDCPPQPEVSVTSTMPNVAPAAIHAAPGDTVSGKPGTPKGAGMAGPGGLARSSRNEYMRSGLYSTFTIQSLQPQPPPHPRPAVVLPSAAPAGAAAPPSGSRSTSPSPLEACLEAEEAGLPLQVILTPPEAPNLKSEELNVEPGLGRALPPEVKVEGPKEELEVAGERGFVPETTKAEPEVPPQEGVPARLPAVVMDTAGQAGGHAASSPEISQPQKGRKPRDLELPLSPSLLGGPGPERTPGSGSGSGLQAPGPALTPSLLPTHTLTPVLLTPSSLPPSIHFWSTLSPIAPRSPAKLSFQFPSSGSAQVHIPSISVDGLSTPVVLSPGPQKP
# Outline: as §1
# [3] = target: T3, GABPA (Homo sapiens, UniProt Q06546 1-454); conditions: protein: recombinant; tags: N-terminal GST; dsDNA, one strand shown
# T3 sequence: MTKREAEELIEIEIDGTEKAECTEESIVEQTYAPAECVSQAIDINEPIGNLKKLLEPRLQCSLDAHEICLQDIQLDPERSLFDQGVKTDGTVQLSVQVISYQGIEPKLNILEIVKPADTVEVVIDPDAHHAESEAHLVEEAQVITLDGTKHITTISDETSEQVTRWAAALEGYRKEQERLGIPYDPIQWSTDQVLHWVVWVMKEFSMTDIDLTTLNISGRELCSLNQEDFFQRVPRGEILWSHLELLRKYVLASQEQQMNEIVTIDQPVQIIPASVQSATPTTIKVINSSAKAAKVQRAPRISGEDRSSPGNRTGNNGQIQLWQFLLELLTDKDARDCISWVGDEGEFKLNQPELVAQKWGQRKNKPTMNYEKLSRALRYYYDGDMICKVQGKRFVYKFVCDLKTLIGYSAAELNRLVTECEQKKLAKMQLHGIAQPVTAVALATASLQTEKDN
# Outline: as §1
# [4] = target: T4, ERG (Homo sapiens, UniProt P11308 1-479); conditions: protein: recombinant; tags: N-terminal GST; dsDNA, one strand shown
# T4 sequence: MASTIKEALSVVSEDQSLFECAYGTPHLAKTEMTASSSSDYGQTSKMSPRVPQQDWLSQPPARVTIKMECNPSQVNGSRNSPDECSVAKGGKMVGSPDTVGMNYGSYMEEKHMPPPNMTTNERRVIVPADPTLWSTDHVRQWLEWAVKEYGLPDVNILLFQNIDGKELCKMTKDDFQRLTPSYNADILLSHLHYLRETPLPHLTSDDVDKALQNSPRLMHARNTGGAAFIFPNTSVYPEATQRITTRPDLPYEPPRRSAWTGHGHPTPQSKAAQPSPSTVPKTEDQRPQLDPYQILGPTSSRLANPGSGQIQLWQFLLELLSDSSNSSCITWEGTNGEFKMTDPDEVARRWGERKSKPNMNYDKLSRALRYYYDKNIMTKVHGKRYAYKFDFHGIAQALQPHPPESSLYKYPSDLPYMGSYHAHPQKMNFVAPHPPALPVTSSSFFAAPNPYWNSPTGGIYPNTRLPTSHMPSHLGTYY
# Outline: as §1
# [5] = target: ELF1 (Homo sapiens, UniProt P32519 1-619); conditions: protein: recombinant; tags: N-terminal GST; dsDNA, one strand shown
# Outline: as §1
# [6] = target: T5, EHF (Homo sapiens, UniProt Q9NZC4 1-300); conditions: protein: recombinant; tags: N-terminal GST; dsDNA, one strand shown
# T5 sequence: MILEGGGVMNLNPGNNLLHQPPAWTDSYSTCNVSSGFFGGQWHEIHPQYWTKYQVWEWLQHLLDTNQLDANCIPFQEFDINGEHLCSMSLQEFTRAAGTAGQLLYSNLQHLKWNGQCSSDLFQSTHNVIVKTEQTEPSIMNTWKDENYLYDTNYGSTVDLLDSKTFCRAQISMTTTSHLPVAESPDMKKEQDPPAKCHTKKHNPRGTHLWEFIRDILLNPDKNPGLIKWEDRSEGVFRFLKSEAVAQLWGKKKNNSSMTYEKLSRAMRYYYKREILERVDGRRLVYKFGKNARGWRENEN
# Outline: as §1
# [7] = target: SPI1 (Homo sapiens, UniProt P17947 1-270); conditions: protein: recombinant; tags: N-terminal GST; dsDNA, one strand shown
# Outline: as §1
# [8] = target: SPIB (Homo sapiens, UniProt Q01892 1-262); conditions: protein: recombinant; tags: N-terminal GST; dsDNA, one strand shown
# Outline: as §1
# [9] = target: T6, ELK3 (Homo sapiens, UniProt P41970 1-407); conditions: protein: recombinant; tags: N-terminal GST; dsDNA, one strand shown
# T6 sequence: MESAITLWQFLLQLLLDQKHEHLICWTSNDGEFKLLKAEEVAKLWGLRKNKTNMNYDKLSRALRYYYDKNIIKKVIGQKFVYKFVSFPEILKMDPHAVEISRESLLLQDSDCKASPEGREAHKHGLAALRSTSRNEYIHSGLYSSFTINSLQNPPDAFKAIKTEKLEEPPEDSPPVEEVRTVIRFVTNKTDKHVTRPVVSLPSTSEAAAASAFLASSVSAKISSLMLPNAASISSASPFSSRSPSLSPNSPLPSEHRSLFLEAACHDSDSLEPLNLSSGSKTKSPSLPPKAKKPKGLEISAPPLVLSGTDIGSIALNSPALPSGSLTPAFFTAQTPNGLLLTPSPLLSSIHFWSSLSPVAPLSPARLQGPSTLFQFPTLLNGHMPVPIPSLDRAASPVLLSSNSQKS
# Outline: as §1
# [10] = target: T7, FEV (Homo sapiens, UniProt Q99581 1-238); conditions: protein: recombinant; tags: N-terminal GST; dsDNA, one strand shown
# T7 sequence: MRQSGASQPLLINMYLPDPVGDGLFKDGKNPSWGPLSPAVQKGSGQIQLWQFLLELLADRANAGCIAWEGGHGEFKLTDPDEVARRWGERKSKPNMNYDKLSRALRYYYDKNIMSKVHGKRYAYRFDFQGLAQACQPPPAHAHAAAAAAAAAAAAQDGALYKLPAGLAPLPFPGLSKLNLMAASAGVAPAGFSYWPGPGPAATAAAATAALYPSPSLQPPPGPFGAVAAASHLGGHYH
# Outline: as §1
# [11] = target: ETV5 (Homo sapiens, UniProt P41161 1-510); conditions: protein: recombinant; tags: N-terminal GST; dsDNA, one strand shown
# Outline: as §1
# [12] = target: HSF1 (Homo sapiens, UniProt Q00613 1-529); conditions: protein: recombinant; tags: N-terminal GST; chain copies: 3; dsDNA, one strand shown
# Outline: as §1
# [13] = target: T8, SPIC (Homo sapiens, UniProt Q8N5J4 1-248); conditions: protein: recombinant; tags: N-terminal GST; dsDNA, one strand shown
# T8 sequence: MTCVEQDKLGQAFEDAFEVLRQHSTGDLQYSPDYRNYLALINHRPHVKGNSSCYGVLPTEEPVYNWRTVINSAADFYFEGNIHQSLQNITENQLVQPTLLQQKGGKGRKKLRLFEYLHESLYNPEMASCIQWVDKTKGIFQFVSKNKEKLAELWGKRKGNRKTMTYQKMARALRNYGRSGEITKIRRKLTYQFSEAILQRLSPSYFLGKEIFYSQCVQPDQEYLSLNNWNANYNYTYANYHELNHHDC
# Outline: as §1
# [14] = target: ELF4 (Homo sapiens, UniProt Q99607 1-663); conditions: protein: recombinant; tags: N-terminal GST; dsDNA, one strand shown
# Outline: as §1
# [15] = target: T9, ELK4 (Homo sapiens, UniProt P28324-2 1-405); conditions: protein: recombinant; tags: N-terminal GST; dsDNA, one strand shown
# T9 sequence: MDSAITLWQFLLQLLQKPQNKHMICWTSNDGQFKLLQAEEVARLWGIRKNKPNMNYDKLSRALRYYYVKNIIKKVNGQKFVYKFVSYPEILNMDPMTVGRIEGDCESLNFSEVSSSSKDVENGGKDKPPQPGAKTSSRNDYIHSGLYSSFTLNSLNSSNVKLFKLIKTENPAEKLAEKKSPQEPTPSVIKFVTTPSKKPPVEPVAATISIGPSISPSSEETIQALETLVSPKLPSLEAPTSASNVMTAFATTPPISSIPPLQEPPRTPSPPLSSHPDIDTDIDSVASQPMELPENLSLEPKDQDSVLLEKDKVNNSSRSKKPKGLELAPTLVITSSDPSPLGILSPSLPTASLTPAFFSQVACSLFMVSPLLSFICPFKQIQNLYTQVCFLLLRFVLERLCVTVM
# Outline: as §1
# [16] = target: T10, ETV2 (Homo sapiens, UniProt O00321 1-342); conditions: protein: recombinant; tags: N-terminal GST; dsDNA, one strand shown
# T10 sequence: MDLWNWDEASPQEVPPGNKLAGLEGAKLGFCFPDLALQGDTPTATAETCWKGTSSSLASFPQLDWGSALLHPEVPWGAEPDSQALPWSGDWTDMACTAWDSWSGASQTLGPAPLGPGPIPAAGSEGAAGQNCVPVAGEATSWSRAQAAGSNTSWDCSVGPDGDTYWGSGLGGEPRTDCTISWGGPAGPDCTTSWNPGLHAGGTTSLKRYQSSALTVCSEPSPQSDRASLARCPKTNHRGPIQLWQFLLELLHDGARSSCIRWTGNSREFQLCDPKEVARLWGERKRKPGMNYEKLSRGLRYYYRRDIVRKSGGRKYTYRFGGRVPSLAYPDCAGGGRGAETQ
# Outline: as §1
# [17] = target: T11, ELF3 (Homo sapiens, UniProt P78545 1-371); conditions: protein: recombinant; tags: N-terminal GST; dsDNA, one strand shown
# T11 sequence: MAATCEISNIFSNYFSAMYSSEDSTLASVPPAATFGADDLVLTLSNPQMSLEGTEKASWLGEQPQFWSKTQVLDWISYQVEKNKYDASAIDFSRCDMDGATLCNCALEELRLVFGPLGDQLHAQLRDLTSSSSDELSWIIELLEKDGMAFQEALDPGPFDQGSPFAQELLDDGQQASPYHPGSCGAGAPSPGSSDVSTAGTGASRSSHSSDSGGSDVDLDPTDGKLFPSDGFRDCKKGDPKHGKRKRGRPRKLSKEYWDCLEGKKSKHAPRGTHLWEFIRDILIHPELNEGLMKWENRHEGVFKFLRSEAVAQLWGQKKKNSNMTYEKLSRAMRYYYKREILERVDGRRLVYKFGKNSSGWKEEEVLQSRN
# Outline: as §1
# [18] = target: CRX (Homo sapiens, UniProt O43186 1-299); conditions: protein: recombinant; tags: N-terminal GST; dsDNA, one strand shown
# Outline: as §1
# [19] = target: ETV1 (Homo sapiens, UniProt P50549 1-477); conditions: protein: recombinant; tags: N-terminal GST; dsDNA, one strand shown
# Outline: as §1
# Sequence of ELF1 (P32519 whole entry): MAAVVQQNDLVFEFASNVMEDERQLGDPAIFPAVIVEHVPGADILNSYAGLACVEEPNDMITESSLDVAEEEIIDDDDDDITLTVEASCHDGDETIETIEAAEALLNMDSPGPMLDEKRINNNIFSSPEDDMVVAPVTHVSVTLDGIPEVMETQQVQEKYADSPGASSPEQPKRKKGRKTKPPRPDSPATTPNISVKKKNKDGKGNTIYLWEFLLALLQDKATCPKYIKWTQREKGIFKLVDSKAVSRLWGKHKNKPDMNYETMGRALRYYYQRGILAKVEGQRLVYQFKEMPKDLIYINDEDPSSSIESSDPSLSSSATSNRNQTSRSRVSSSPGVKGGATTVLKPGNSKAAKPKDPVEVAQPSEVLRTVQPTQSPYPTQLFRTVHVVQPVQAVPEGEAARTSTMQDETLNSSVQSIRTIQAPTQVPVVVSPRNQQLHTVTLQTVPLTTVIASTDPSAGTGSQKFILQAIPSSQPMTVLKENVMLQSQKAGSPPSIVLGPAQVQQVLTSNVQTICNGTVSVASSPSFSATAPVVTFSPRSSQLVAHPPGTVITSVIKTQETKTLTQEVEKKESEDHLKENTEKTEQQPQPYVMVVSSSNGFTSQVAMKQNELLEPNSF
# Sequence of ETV1 (P50549 whole entry): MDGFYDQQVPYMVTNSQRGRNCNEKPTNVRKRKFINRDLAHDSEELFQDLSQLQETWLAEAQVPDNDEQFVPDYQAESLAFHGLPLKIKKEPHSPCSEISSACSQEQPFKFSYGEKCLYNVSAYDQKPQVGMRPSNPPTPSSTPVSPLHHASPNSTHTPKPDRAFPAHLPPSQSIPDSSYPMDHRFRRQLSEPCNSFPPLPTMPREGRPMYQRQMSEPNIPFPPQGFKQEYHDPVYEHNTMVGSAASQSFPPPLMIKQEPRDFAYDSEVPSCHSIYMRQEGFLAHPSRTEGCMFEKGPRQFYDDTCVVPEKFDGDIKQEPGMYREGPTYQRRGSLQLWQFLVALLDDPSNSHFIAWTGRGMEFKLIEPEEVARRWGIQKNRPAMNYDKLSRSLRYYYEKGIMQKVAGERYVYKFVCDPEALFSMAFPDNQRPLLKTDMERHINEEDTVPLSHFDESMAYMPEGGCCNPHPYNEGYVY
# Sequence of ETV5 (P41161 whole entry): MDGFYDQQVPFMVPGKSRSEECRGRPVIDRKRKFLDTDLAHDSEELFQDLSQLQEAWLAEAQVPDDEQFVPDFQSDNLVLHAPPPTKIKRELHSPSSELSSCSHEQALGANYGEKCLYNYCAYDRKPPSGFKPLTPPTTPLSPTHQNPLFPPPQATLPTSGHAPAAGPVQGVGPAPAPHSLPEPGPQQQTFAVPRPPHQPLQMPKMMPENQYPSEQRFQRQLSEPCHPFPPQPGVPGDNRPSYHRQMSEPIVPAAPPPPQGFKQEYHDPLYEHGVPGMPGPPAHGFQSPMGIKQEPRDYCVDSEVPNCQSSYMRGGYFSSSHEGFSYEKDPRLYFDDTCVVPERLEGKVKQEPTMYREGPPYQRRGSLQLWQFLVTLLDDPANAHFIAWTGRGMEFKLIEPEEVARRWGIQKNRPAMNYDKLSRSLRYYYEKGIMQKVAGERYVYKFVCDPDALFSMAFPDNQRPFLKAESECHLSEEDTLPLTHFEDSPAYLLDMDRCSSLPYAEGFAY
# Sequence of ELF4 (Q99607 whole entry): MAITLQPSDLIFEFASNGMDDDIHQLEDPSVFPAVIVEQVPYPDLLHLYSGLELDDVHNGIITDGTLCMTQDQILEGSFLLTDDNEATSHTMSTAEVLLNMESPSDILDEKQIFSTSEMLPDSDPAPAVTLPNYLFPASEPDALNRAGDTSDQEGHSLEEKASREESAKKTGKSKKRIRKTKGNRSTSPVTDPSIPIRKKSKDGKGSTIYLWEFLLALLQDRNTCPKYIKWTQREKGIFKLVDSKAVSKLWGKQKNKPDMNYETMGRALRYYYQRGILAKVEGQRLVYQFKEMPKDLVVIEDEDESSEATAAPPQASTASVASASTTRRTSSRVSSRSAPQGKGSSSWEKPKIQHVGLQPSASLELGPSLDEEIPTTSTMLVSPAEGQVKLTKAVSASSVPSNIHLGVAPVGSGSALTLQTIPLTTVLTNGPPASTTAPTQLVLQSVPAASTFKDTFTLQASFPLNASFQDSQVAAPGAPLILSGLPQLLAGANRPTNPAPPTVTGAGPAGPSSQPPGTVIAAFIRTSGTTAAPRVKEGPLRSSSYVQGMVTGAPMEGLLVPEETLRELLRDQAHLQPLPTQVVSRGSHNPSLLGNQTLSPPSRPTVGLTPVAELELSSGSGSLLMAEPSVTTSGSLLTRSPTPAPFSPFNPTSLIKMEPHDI
# Sequence of HSF1 (Q00613 whole entry): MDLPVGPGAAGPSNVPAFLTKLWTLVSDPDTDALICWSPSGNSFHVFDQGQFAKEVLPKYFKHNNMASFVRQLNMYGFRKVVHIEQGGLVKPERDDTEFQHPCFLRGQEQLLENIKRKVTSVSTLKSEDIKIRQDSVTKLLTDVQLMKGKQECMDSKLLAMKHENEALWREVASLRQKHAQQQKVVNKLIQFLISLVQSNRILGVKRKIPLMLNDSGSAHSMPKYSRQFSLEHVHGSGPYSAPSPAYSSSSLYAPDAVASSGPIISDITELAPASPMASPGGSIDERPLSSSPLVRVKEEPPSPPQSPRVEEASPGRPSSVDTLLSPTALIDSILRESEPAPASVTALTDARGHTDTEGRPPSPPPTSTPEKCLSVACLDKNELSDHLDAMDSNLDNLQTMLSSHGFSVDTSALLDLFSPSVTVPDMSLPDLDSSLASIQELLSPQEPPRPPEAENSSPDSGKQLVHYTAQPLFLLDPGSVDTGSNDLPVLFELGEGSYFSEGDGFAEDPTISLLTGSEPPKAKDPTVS
# Sequence of CRX (O43186 whole entry): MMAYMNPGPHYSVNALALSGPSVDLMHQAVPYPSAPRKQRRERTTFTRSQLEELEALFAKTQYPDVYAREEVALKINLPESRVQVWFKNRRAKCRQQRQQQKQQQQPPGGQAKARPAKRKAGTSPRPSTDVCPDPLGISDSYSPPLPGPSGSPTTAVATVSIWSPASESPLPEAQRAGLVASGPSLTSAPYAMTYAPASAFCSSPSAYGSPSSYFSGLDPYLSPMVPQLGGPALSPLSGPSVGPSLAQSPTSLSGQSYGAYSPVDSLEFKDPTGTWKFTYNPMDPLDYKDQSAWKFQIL
# Sequence of SPIB (Q01892 whole entry): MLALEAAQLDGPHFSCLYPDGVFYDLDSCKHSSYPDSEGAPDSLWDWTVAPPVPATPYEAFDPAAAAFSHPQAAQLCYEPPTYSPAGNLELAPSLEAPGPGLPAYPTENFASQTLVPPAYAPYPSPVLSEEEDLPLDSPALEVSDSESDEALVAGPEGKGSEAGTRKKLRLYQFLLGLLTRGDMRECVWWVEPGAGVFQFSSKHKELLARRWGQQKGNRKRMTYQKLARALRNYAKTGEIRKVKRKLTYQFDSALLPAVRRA
sequence,measurement,setting,value
AATTGC,binding signal,[1],"1.44 fold enrichment (6-mer frequency, TF over GST control)"
same,binding signal,[2],"1.42 fold enrichment (6-mer frequency, TF over GST control)"
same,binding signal,[3],"1.44 fold enrichment (6-mer frequency, TF over GST control)"
same,binding signal,[4],"1.3 fold enrichment (6-mer frequency, TF over GST control)"
same,binding signal,[5],"1.34 fold enrichment (6-mer frequency, TF over GST control)"
same,binding signal,[6],"1.38 fold enrichment (6-mer frequency, TF over GST control)"
same,binding signal,[7],"1.43 fold enrichment (6-mer frequency, TF over GST control)"
same,binding signal,[8],"1.29 fold enrichment (6-mer frequency, TF over GST control)"
same,binding signal,[9],"1.46 fold enrichment (6-mer frequency, TF over GST control)"
same,binding signal,[10],"1.39 fold enrichment (6-mer frequency, TF over GST control)"
same,binding signal,[11],"1.43 fold enrichment (6-mer frequency, TF over GST control)"
same,binding signal,[12],"1.24 fold enrichment (6-mer frequency, TF over GST control)"
same,binding signal,[13],"1.2 fold enrichment (6-mer frequency, TF over GST control)"
same,binding signal,[14],"1.36 fold enrichment (6-mer frequency, TF over GST control)"
same,binding signal,[15],"1.29 fold enrichment (6-mer frequency, TF over GST control)"
same,binding signal,[16],"1.44 fold enrichment (6-mer frequency, TF over GST control)"
same,binding signal,[17],"1.5 fold enrichment (6-mer frequency, TF over GST control)"
same,binding signal,[18],"1.17 fold enrichment (6-mer frequency, TF over GST control)"
same,binding signal,[19],"1.35 fold enrichment (6-mer frequency, TF over GST control)"
